RMI FANCM FP – disruptors of RMI1/RMI2 association with MM2 peptide – biochemical, fluorescence polarization, human, primary screen; RMI core complex (RMI1/RMI2) binding to FANCM MM2 peptide, human; RMI core complex with F-MM2 peptide; hits give low values; FP signal (polarization) at 33 µM; 70,000 tested, 0.58% active; AID 1159607, 2016; in the data active means FP signal below about 40
Numbers without * were called inactive; ! = repeats disagree. This is one part of a sample in which hits are shown more often than they occur.

SMILES | RMI FANCM FP
C=C(C)[C@H]1Cc2c(ccc3c2O[C@@H]2COc4cc(OC)c(OC)cc4[C@@H]2C3=O)O1 | 56
O=C1CC2(CCNCC2)Oc2ccccc21 | 57
NCCc1cccc(O)c1 | 19*
OC12CCCCC1CNCC2 (stereo not given) | 55
CC(=O)c1ccc(NC(=O)c2cccn(Cc3c(F)cccc3Cl)c2=O)cc1 | 52
CCC(C)C(OC(C)=O)C(=O)O[C@H]1[C@H](O)C2[C@@]3(C)C=CC(=O)C(C)(C)C3C[C@@H](OC(=O)C(O)C(C)C)[C@@]2(C)[C@@]23O[C@@H]2C[C@@H](c2ccoc2)[C@]13C (stereo not given in full) | 64
COc1cc2c(cc1OC)[C@@H]1C(=O)c3ccc4c(c3O[C@@H]1CO2)CC(C(C)C)O4 (stereo not given in full) | 55
C[C@@H]1C(=O)O[C@H]2[C@H]1CC[C@@]1(C)C=CC(=O)[C@@]3(C)O[C@@]213 | 31*!
O=C(Nc1ccc(Br)cc1C(=O)c1ccccc1Cl)c1ccc2c(c1)OCO2 | 66
CC1(C)C(=O)C=C[C@]2(C)C3CC[C@@]4(C)[C@H](c5ccoc5)C[C@H]5O[C@]54C3[C@H](O)CC12 (stereo not given in full) | 57
CC[C@@H](C(N)=O)N1CCCC1=O | 26*
CCN(CC)C(=O)N[C@@H]1C=C2c3cccc4[nH]cc(c34)C[C@H]2N(C)C1 | 47
C=C1CC[C@@H]2CCC3C(CCC4(C)C3CC[C@]4(C)O)C2(C)C1 (stereo not given in full) | 55
COc1cc(CCN)ccc1O | 57
CN(C)C(=O)Oc1cccc(NS(=O)(=O)N(C)C)c1 | 65
Cc1[nH]c2ccc(O)cc2c1CCN | 49
O=C(c1ccccc1)c1cc(Cl)ccc1NC(=O)c1coc2ccccc2c1=O | 63
CCc1cccc2sc(N3CCNCC3)nc12 | 70
CC12CCC3C(CCC4(O)CC(O)CCC34/C=N\NC(N)=O)C1(O)CCC2C1=CC(=O)OC1 (stereo not given) | 59
CN(C)CCN(C(=O)COc1ccc(Cl)cc1Cl)c1nc2cc3c(cc2s1)OCO3 | 79
CC12CCC3C(CC=C4CC(O)CCC43C)C1CCC2=O (stereo not given) | 56
O=C(Cc1cccs1)N1CCN(Cc2nc(-c3ccco3)cs2)CC1 | 62
COc1ccc(CC(=O)N2CCN(Cc3nc(C4CC4)cs3)CC2)cc1OC | 60
COC(=O)[C@]1(C)CC[C@]2(C)CC[C@]3(C)C4=CCc5c(cc(O)c(O)c5C)[C@]4(C)CC[C@@]3(C)C2C1 (stereo not given in full) | 13*
CC[C@@H](CO)NC(=O)[C@@H]1C=C2c3cccc4[nH]cc(c34)C[C@H]2N(C)C1 | 4*!
CCN(CC)CCN(C(=O)Cc1ccc2c(c1)OCO2)c1nc2ccc(Br)cc2s1 | 82
CCOc1ccc(CC(=O)Nc2ccc(Br)cc2C(=O)c2ccccc2)cc1 | 63
COc1cc2c(cc1OC)[C@@H]1C(=O)c3ccc(OC)c(CC=C(C)C)c3O[C@@H]1CO2 | 29*
CC[C@@H](CO)NC(=O)[C@@H]1C=C2c3cccc4c3c(cn4C)C[C@H]2N(C)C1 | 37
CCn1ccc(C(=O)Nc2ccc(Cl)cc2C(=O)c2ccccc2Cl)n1 | 87
